{
  "source": "PubChem BioAssay AID1345083",
  "about": "(National Center for Advancing Translational Sciences (NCATS), 2018)",
  "note": "The whole screen tested about 94,000 compounds, of which about 6,200 (6.6%) were called active. About 31% were inconclusive and are not listed. The list comes from a sample in which actives are over-represented; it also holds similar structures and randomly drawn compounds. Values without a mark were called inactive. Calls follow the shape of the dose curve; as a rule, active = well fitted inhibition curve with a large enough effect; inconclusive = small, poorly fitted or top-dose-only effect; inactive = flat fitted curve, though single readings scatter. % is scaled to controls: 0 for no effect and ±100 for the full control effect; potency is read from the fitted curve at half-maximal effect.",
  "data": [
    {"test": "Cytotoxic Profiling in HEK 293 Cell Line of Diverse Libraries Using Quantitative High-Throughput Screening; also: nearly all actives have a fitted effect of over 60% in size", "settings": "HEK 293 viability, ATP luminescence (CellTiter-Glo), 48-72 h; series mostly up to 115 µM; activity change, negative = cytotoxicity: at the top concentration", "method_in_brief": "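Viability of HEK 293 cells, plated at 250 cells/well, was judged by cellular ATP after compound treatment for 48 or 72 hr. Luminescence was imaged 10 min after CellTiter-Glo addition at room temperature.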", "values": [
      {"compound": "Cc1cc2cccc(-c3nc(C4CCOC4)nn3CC(=O)O)c2o1", "note": "(configuration not stated)", "outcome": "inactive"},
      {"compound": "COCC(=O)Nc1ccc2c(c1)CN(Cc1ccccc1F)C(=O)C(C)O2", "note": "(configuration not stated)", "activity change, negative = cytotoxicity": "-28.2%"},
      {"compound": "CCOC(=O)N1CCC(N2CCN(Cc3ccccc3F)C(CCO)C2)CC1", "note": "(configuration not stated)", "activity change, negative = cytotoxicity": "-1.09%"},
      {"compound": "O=C(CCCc1ccccc1)NCCC1CCN(C(=O)Nc2cc(F)cc(F)c2)CC1", "activity change, negative = cytotoxicity": "-10.7%"},
      {"compound": "CC(=O)N[C@@H]1CN(Cc2cn[nH]c2-c2ccc(F)cc2)C[C@H]1CO", "activity change, negative = cytotoxicity": "-18.7%"},
      {"compound": "Cc1ccc(-c2cc(C(=O)N3CCOCC3)c3cnn(C)c3n2)c(C)c1", "activity change, negative = cytotoxicity": "-12.7%"},
      {"compound": "COc1ccc(CNC(=O)C[C@@H]2CCNC[C@@H]2Cc2cc(-c3ccc(C(C)(C)C)cc3)on2)cc1OC", "Potency": "25.1 µM (active)"},
      {"compound": "Cc1nc(CCNS(=O)(=O)c2cccnc2)no1", "outcome": "inactive"},
      {"compound": "CC(C)C[C@@H]1N[C@H](C(=O)NCc2ccc(F)cc2)Cc2cn(C)c3cccc1c23", "Potency": "70.8 µM (active)"},
      {"compound": "COc1cccc(-c2cc(C(=O)Nc3cccc(F)c3)c3cnn(C)c3n2)c1", "Potency": "44.7 µM (active)"},
      {"compound": "Cc1noc(C)c1[S+](=O)([O-])N(C)Cc1cccn1C", "activity change, negative = cytotoxicity": "2.89% [at 172 µM]"},
      {"compound": "O=C1CCN(Cc2ccncc2)CCCC(C(=O)Nc2cccc(F)c2)CCN1", "note": "(configuration not stated)", "activity change, negative = cytotoxicity": "-1.43%"},
      {"compound": "COc1ccc(C(=O)Nc2cccc(-c3nnc4n3CCCC4)c2)cc1", "activity change, negative = cytotoxicity": "-14.6%"},
      {"compound": "CCc1nc2c(=O)n(CC(=O)NCc3cc(C)ccc3C)nc(C)c2s1", "activity change, negative = cytotoxicity": "-19.2%"},
      {"compound": "O=C(c1ccc(Cl)cc1)N1CCN(CCn2nc3n(c2=O)CCCC3)CC1", "activity change, negative = cytotoxicity": "-9.57%"},
      {"compound": "O=C(NCC1CCCO1)c1noc(-c2ccccc2F)n1", "note": "(configuration not stated)", "activity change, negative = cytotoxicity": "-1.98%"},
      {"compound": "CCOCC(=O)N1CC(c2nc(CCOc3cccc(C)c3)no2)C1", "activity change, negative = cytotoxicity": "-25.3%"},
      {"compound": "O=C(NC1CCCN(c2nc3ncccc3o2)C1)c1ccc(F)cc1", "note": "(configuration not stated)", "activity change, negative = cytotoxicity": "-15.2% [at 172 µM]"},
      {"compound": "CC(=O)N1CCC(N[C@H]2C[C@@H](Cc3cc(CN(C)c4ccccc4)on3)C2(C)C)CC1", "Potency": "70.8 µM (active)"},
      {"compound": "O=C(Cc1cccc(F)c1)N1CC(CNC(=O)N2CCCC2)C2(CCOCC2)C1", "note": "(configuration not stated)", "activity change, negative = cytotoxicity": "-9.03%"},
      {"compound": "COCCC1(CO)CCCN(C(=O)Cn2cc(C)c(=O)[nH]c2=O)C1", "note": "(configuration not stated)", "activity change, negative = cytotoxicity": "3.68%"},
      {"compound": "CNC(=O)[C@@H]1CN(C(=O)c2ccc(F)c(Cl)c2)C[C@H]1CO", "activity change, negative = cytotoxicity": "-13.9%"},
      {"compound": "COc1ccc(C(=O)N2CCCC2C(=O)N2CCCC2c2nc3ccncc3[nH]2)cc1", "note": "(configuration not stated)", "outcome": "inactive"},
      {"compound": "COc1ccc(Nc2cc3c(nc2-c2ccccc2)nc(C(=O)NCCN(C)C)n3C)cn1", "activity change, negative = cytotoxicity": "-23.9%"},
      {"compound": "O=C(NC[C@H]1O[C@@H](CO)[C@@H](O)[C@H]1N1CCOCC1)c1ccco1", "activity change, negative = cytotoxicity": "-4.16% [at 172 µM]"},
      {"compound": "Cc1nc(C)c(C(=O)N2CCC(Oc3ccccc3-c3nc(-c4ccccc4)no3)C2)s1", "note": "(configuration not stated)", "Potency": "28.2 µM (active)"},
      {"compound": "O=C1NCc2ccccc2CC12CCN(Cc1ccc(O)cc1)CC2", "activity change, negative = cytotoxicity": "2.63%"}
    ]}
  ]
}
